An excerpt weighted towards active compounds, which were near 6.8% of everything screened.
Pf Dd2 inh: inhibitors of Plasmodium falciparum Dd2 growth; AID 1159554; 94,000 compounds, 2.3% hits; activity change, % at 10 µM; P. falciparum Dd2 growth, SYBR Green, 72 h; active compounds read low; in the data active = activity change below about -80%
C diff HTS: C. difficile growth inhibition. Clostridium difficile clinical isolate growth, OD600, 24 h; active compounds read low. growth activity, negative = inhibition, % at 16 µg/mL (by protocol). 86,000 compounds, 0.25% hits;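 active = mean growth activity at or below -80% and every replicate also at or below -80%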;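 also: 0% = DMSO wells and -100% = levofloxacin 16 µg/mL wells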
T cruzi growth: blocks T. cruzi growth in NIH3T3 culture; T. cruzi beta-gal in NIH3T3, GalScreen luminescence, 90 h; inhibition, % at 8.34 µM; 77,000 compounds, 5.9% hits;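 active = mean inhibition above about 93%, with at least 55% of replicates each passing it, limit read from the data, passing the limit was not always enough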
* hit, by the source's call; . = not tested or not shown; ! = not active in a repeat.

SMILES	Pf Dd2 inh	C diff HTS	T cruzi growth
Cc1ccc(S(=O)(=O)N(C)C[C@H]2OCCCC[C@H](C)Oc3ccc(NC(=O)Nc4ccc5c(c4)OCO5)cc3C(=O)N([C@H](C)CO)C[C@H]2C)cc1	-73.4	.	.
O=C(Nc1ccc2c(c1)OCO2)N1C[C@@H]2N[C@H](C1)C2c1ccc(C=Cc2ccccc2)cc1 (stereo partly specified)	-73.7	-99.4*!	.
COCC(=O)N1[C@@H](CO)[C@H](c2ccc(-c3ccccc3)cc2)C12CN(C(C)=O)C2	15.9	-3.5	.
C[C@H](NC(=O)C[C@H]1CC[C@H](NC(=O)c2cccnc2)[C@@H](CO)O1)c1ccccc1	-5.3	.	41.3
O=C(C[C@@H]1C=C[C@@H](NC(=O)C2CC2)[C@H](CO)O1)Nc1nccs1	-0.1	.	88.0
C[C@@H]1CN([C@H](C)CO)C(=O)Cc2cc(NS(=O)(=O)c3cccs3)ccc2O[C@@H]1CN(C)Cc1ccc(C(=O)Nc2ccccc2N)cc1	-85.6*	8.1	.
O=C(C[C@@H]1CC[C@H]2[C@@H](COC[C@H](O)CN2S(=O)(=O)c2ccc(F)cc2)O1)N[C@@H]1CCN(Cc2ccccc2)C1	-11.3	-2.0	-31.4
C[C@@H]1CN([C@@H](C)CO)S(=O)(=O)c2ccc(C#CCN(C)C)cc2O[C@H]1CN(C)S(=O)(=O)c1cccc(F)c1	-77.6	4.7	.
C[C@@H]1CN([C@H](C)CO)C(=O)c2cccc(NC(=O)CCCCCC(=O)Nc3ccccc3N)c2O[C@@H]1CN(C)S(=O)(=O)c1cccs1	-84.2*	5.5	.
CC(C)C#Cc1ccc([C@H]2[C@@H](C#N)N(C(=O)C3CC3)[C@H]2CO)cc1	-29.8	-2.6	91.9
COC(=O)C[C@@H]1C=C[C@H](NS(=O)(=O)c2ccccc2F)[C@@H](CO)O1	12.4	.	-39.6
CCNC(=O)[C@@H]1[C@@H](CO)[C@@H]2Cn3c(ccc(-c4ccccc4F)c3=O)[C@@H]2N1C	1.1	3.5	8.7
COc1ccc(NC(=O)Nc2ccc3c(c2)C(=O)N([C@H](C)CO)C[C@@H](C)[C@H](CN(C)S(=O)(=O)c2ccc(C)cc2)OCCCC[C@H](C)O3)cc1	-66.6	.	72.5
COC(=O)c1ccc(CN2CC(=O)N3[C@H](CO)[C@@H](c4ccc(-c5ccccc5F)cc4)[C@H]3C2)cc1	-83.2*	-5.2	.
C/C=C/c1ccc(C2[C@@H]3CN(C(=O)Nc4ccc(C(F)(F)F)cc4)C[C@H]2N3)cc1 (stereo partly specified)	-81.5*!	0.4	.
COc1ccc(C#Cc2ccc3c(c2)[C@@H]2[C@@H](CCN2S(=O)(=O)c2cccc(OC)c2)[C@@H](CO)N3)cc1	-43.9	-2.2	83.6
COc1ccc(S(=O)(=O)Nc2ccc3c(c2)C(=O)N([C@@H](C)CO)C[C@H](C)[C@@H](CN(C)S(=O)(=O)c2ccccc2)OCCCC[C@@H](C)O3)cc1	-87.9*	-2.5	.
C[C@@H]1CN([C@H](C)CO)C(=O)Cc2cc(NC(=O)NC3CCCCC3)ccc2O[C@@H]1CN(C)Cc1ccc(C(=O)Nc2ccccc2N)cc1	-79.3	3.2	.
CC(C)NC(=O)N1CC[C@@H]2[C@H]1c1cc(Br)ccc1N(C)[C@H]2CO	6.5	3.0	12.1
CO[C@H]1CN(C)C(=O)c2ccc(NS(=O)(=O)c3ccc(-c4ccccc4)cc3)cc2OC[C@@H](C)NC[C@@H]1C	25.0	6.7	.
C[C@@H]1CN([C@H](C)CO)C(=O)Cc2cc(NC(=O)Cc3cn(C)c4ccccc34)ccc2O[C@@H]1CN(C)Cc1ccc(Oc2ccccc2)cc1	-27.6	-2.2	58.7
Cc1noc(C)c1NC(=O)N(C)C[C@@H]1Oc2c(NS(=O)(=O)c3ccccc3)cccc2C(=O)N([C@@H](C)CO)C[C@H]1C	31.1	-2.6	-6.5
C[C@@H]1CN([C@@H](C)CO)S(=O)(=O)c2ccc(-c3ccccc3)cc2O[C@@H]1CN(C)Cc1ccccn1	-4.7	-10.0	-21.4
CN1CCCCN2[C@@H](CO)[C@H](c3ccc(-c4cccnc4)cc3)[C@@H]2C1	-16.1	6.3	-58.4
COc1ccc(CN2C[C@@H](C)[C@H](OC)CN(C)C(=O)c3cc(NC(=O)c4nc5ccccc5s4)ccc3OC[C@H]2C)cc1	-85.7*	.	.
C[C@H]1CN([C@@H](C)CO)S(=O)(=O)c2ccc(C#CC3CC3)cc2O[C@@H]1CN(C)C(=O)c1cccc(F)c1	-8.3	3.7	.
CN1c2ccc(-c3ccccc3)cc2[C@@H]2[C@@H](CCN2C(=O)CC2CC2)[C@H]1CO	-35.3	-3.7	67.9
CCCC(=O)N1CCC2(CC1)CN(Cc1ccc(Cl)cc1)[C@H](CO)c1[nH]c3cc(OC)ccc3c12	-84.9*	15.7	.
COC(=O)[C@H]1[C@H](CO)[C@H]2Cn3c(ccc(-c4ccccc4OC)c3=O)[C@H]2N1CC1CCOCC1	4.6	0.9	5.1
CCCNC(=O)N1CC2(CN(C(=O)CCC)C2)c2c(n(C)c3cc(OC)ccc23)[C@H]1CO	-1.8	.	.
